High-throughput results: PubChem BioAssay, National Center for Advancing Translational Sciences (NCATS)
MCF10A rereplic: A quantitative high throughput screen for small molecules that induce DNA re-replication in MCF 10a normal breast cells | MCF 10A DNA re-replication, Hoechst nuclear intensity, 48 h | Potency, µM (highest dose often 46.1 µM), without a hit: top-dose activity, positive = re-replication, most hits filed as activators | 350,000 compounds, 2.9% hits | AID 624296, 2012; note: % of control where 0% means no effect; nearly all actives have a fitted effect of over 50% in size
ELG1 DNA repair: qHTS screen for small molecules that inhibit ELG1-dependent DNA repair in human embryonic kidney (HEK293T) cells expressing luciferase-tagged ELG1 | HEK293T ELG1-luciferase reporter, luminescence, 16 h; DNA damage induced by 5-fluorouridine | Potency, µM (doses to about 46.1 µM), for the others: at the top dose activity change, negative = inhibition, hits mostly inhibitors | 330,000 compounds, 2.3% hits | AID 504467, 2011; note: % is set by controls: 0 for no effect and ±100 for the full control effect; nearly all actives have a fitted effect of over 55% in size
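Luminescence from the luciferase reporter, measured 30 min after ONE-Glo reagent at room temperature, was the read-out. Beforehand, 2,000 cells per well were exposed for 16 hr at 37 °C to 5-fluorouridine together with compound or vehicle.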
KB-V1 MDR tox: qHTS assay for MDR1-selective chemotherapeutics: Primary screen using the drug-selected MDR subline cells KB-V1. 400,000 compounds, 3.4% hits. AID 1347076, 2019. KB-V1 MDR cells viability, CellTiter-Glo, 72 h. Potency, µM (titrated, usually from 46.1 µM), most hits filed as cytotoxic; note: % is set by controls: 0 for no effect and ±100 for the full control effect; nearly all actives have a fitted effect of over 60% in size
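qHTS viability screen in drug-selected KB-V1 MDR cells: 72 h compound treatment at 37 degrees C, ATP luminescence end point.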
SW480 rerep: A quantitative high throughput screen for small molecules that induce DNA re-replication in SW480 colon adenocarcinoma cells; SW480 DNA re-replication, Hoechst DNA content imaging, 48 h; Potency, µM (top dose mostly 46.1 µM), inactives show at the top dose re-replication activation, hits mostly activators; 340,000 compounds, 1.8% hits; note: % of control where 0% means no effect; nearly all actives have a fitted effect of over 55% in size
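Image-based DNA-content assay: after two days of treatment, nuclei were labelled with the DNA dye Hoechst and imaged, and hits were compounds raising the count of nuclei showing high fluorescence intensity.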
KB-3-1 tox: qHTS assay for MDR1-selective chemotherapeutics: Primary screen using the parental adenocarcinoma cell KB-3-1; KB-3-1 viability, CellTiter-Glo ATP luminescence, 72 h; Potency, µM (highest dose often 46.1 µM), usual class: cytotoxic; 400,000 compounds, 1.4% hits; note: % is set by controls: 0 for no effect and ±100 for the full control effect; nearly all actives have a fitted effect of over 60% in size
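Cells are dispensed, compounds pinned in, plates held at 37 °C for 72 h, then CellTiter-Glo is added and luminescence read after 10 minutes. Cell line: parental KB-3-1 in phenol-red-free DMEM, 10% FBS.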
* hit, by the source's call; i = inactive; ? = inconclusive; · = no result given; [ ] = remark or other dose. Hits are enriched below; roughly 8.2% of the tested compounds scored in any of these assays. Calls come from the whole dose curve; as a rule, active = well fitted curve in the direction sought with a large enough effect; inconclusive = small, poorly fitted or top-dose-only effect, or another doubt; inactive = no such curve, though single readings can be large; an effect the other way counts as inactive or inconclusive. Potency is the fitted concentration of half-maximal effect.

SMILES	MCF10A rereplic	ELG1 DNA repair	KB-V1 MDR tox	SW480 rerep	KB-3-1 tox
COC(=O)c1ccc(NC(=O)C(=O)NCCc2csc3nc(-c4ccccc4F)nn23)cc1	·	·	i	·	i
CCCC[n+]1ccn(-c2nc3ccccc3nc2[N-]S(=O)(=O)c2ccccc2)c1	?	12%	i	?	i
Cc1ccc(-c2cc3nccc(-c4cc([N+](=O)[O-])ccc4O)n3n2)cc1	·	·	?	·	23µM*
O=C(O)c1cccc(S(=O)(=O)N2CCN(S(=O)(=O)c3ccc4ccccc4c3)CC2)c1	0%	-1%	i	1%	i
COc1ccc(OCCN2CCC(C(=O)NC(C)c3cccc4ccccc34)CC2)cc1 (stereo not drawn)	·	·	i	·	i
CCC(/C=C1\Sc2ccc(OC)cc2N1CCO)=C\c1sc2ccc(OC)cc2[n+]1CCO	?	?	i	0%	2.9µM*
C[C@H](CO)N1C[C@H](C)[C@@H](CN(C)C(=O)NC2CCCCC2)Oc2ccc(NS(=O)(=O)c3ccc(F)cc3)cc2C1=O	22%	10%	i	12%	i
Cc1cccc2[nH]c3c(N4CCC5(CC4)OCCO5)ncnc3c12	?	16µM*	?	?	i
COc1ccc([C@H]2CC(=O)C=C(c3cccc4c3Oc3ccccc3S4)C2)cc1OC	?	18µM*	?	1%	?
COC(=O)/C=C/c1ccccc1S(=O)(=O)N(Cc1ccccc1)Cc1ccco1	2.1µM*	-23%	7.3µM*	4.1µM*	3.3µM*
CCC1(c2ccc(F)cc2)NC(=O)N(CC(=O)Nc2ccc(N3CCCCC3)cc2)C1=O (stereo not drawn)	1%	0%	23µM*	1%	i
O=C(CSc1ncnc2nc[nH]c12)N1CCOCC1	8.2µM*	-4%	i	18µM*	i
CC(=O)c1cc(C#N)c(SCCC(C)C)nc1C	2%	28%	i	1%	i
COc1ccc(NC(=O)c2cccc(N3C(=O)C4CCC(C)CC4C3=O)c2)c(OC)c1 (stereo not drawn)	8%	3%	i	-8%	i
Cc1ccc(-c2cc(NC=O)c3ncc(-c4cnn(C)c4)n3c2)cc1	·	·	5.8µM*	·	10µM*
O=S(=O)(Nc1cccc2c1ccc1cccn12)c1cccs1	14µM*	24%	i	8%	i
O=C1c2ccccc2C(=O)N1CCC#C/C=C1\c2ccccc2C(=O)N1c1ccccc1	·	·	i	·	i
O=C1CCc2cc(S(=O)(=O)Nc3ccc4ncccc4c3)ccc2N1	·	·	i	·	i
COc1cccc(NC(=O)CSC2=Nc3ccccc3C3=NC(CCC(=O)NCCc4ccccc4)C(=O)N23)c1 (stereo not drawn)	·	·	i	·	i
COc1cccc(/C=N/NC(=S)Nc2cccc(S(=O)(=O)N(C)C)c2)c1	-4%	-4%	i	5%	i
Cc1cc([N+](=O)[O-])ccc1NC(=O)C(C)N1CCN(c2ccccn2)CC1 (stereo not drawn)	0%	-21%	21µM*	-1%	i
NCCCC[C@@H]1NC(=O)[C@H](CCC(=O)O)NC(=O)c2cc([N+](=O)[O-])cc(I)c2OCC[C@@H](C(N)=O)NC1=O	0%	1%	i	-19%	i
CCOC(=O)CSc1nc2ccccc2c(=O)n1-c1cccc(C)c1	·	·	i	·	?
COc1cc2ccccc2cc1C(=O)NNC(=O)c1ccccc1O	·	26µM*	·	·	·
Cc1cccc(OCC(=O)Nc2ccc(N3CCN(C(=O)c4ccccc4)CC3)cc2)c1	?	18µM*	?	-3%	i
SMILES	MCF10A rereplic	ELG1 DNA repair	KB-V1 MDR tox	SW480 rerep	KB-3-1 tox
CC(C)CC(NC(=O)c1cccs1)c1nnc(SCc2ccc(Cl)c(Cl)c2)n1C (stereo not drawn)	18µM*	?	?	12%	?
O=c1oc2ccccc2cc1-c1cn2cc(Cc3ccc(F)cc3)sc2n1	·	·	i	·	0.58µM*
CCOC(=O)N1CC=C2C(C#N)=C(N)C(C#N)(C#N)[C@H](c3cccs3)C2C1 (stereo partly drawn)	13%	?	9.2µM*	4%	i
Cc1nn(CC(=O)Nc2ccc(Cl)c(S(=O)(=O)N(C)C)c2)c(C)c1[N+](=O)[O-]	?	?	21µM*	2%	i
Cc1ccc(NC(=O)Cn2c(=O)n(CCC(=O)NCc3ccccc3Cl)c(=O)c3ccccc32)cc1	·	·	i	·	i
CCCCCN1CC(=O)N2[C@@H](Cc3c([nH]c4ccccc34)C2(C)C)C1=O	6%	3%	?	-2%	i
CCNC(=O)C1(C)CCCN(C(=O)c2cccc(C)c2C)C1 (stereo not drawn)	·	·	i	·	i
CC(=O)c1c(C)[nH]c(C(=O)NCc2ccccc2F)c1C	-4%	6%	i	-5%	i
N=c1ccn(Cc2c(Cl)cccc2Cl)cc1	?	12µM*	i	14%	?
O=C(Nc1ccccc1)Nc1cc(OCC(F)(F)F)cc(OCC(F)(F)F)c1	21µM*	?	16µM*	15%	?
CC12CCC(O)CC1=CCC1C2CCC2(C)C1CCC21CCC(=O)O1 (stereo not drawn)	?	2%	21µM*	-66%	?
COc1ccc(C(C#N)=Cc2ccc(NC(C)=O)cc2)cc1	16µM*	·	i	?	i
C=C1SC(Nc2c(C)cc(C)cc2C)=NC12CCCCC2	?	23µM*	i	?	i
COc1ccccc1N1CCN(C(=O)CSc2n[nH]c(-c3ccccc3Cl)n2)CC1	·	·	i	·	i
O=C(NC1CCCCCC1)C1c2ccccc2C(=O)N1Cc1ccc(F)cc1 (stereo not drawn)	·	·	i	·	i
